Measured values as given in PubChem BioAssay AID588848 (Broad Institute, 2011).
Measured potencies and affinities stand elsewhere. Inconclusive results are not listed. Activity calls are given as the source filed them.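 How the source made its calls: active means fitted half-maximal inhibiting dose no more than ten times the top valid dose tested; inconclusive means flat activity from -30 to -70%, or unreliable curve fit; inactive means the rest.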

Each compound was assayed against CAAX prenyl protease 2 (Homo sapiens) (UniProt Q9Y256) (assay: human Rce1 protease inhibitors, dose response, biochemical, plate reader, dry powder samples (AID 588848)). Details: yeast membranes expressing human Rce1, fluorogenic peptide cleavage; series mostly up to 30 µM; activity change, negative = inhibition: at the top concentration.
Chain of CAAX prenyl protease 2 (Homo sapiens) (Q9Y256 whole entry, looked up): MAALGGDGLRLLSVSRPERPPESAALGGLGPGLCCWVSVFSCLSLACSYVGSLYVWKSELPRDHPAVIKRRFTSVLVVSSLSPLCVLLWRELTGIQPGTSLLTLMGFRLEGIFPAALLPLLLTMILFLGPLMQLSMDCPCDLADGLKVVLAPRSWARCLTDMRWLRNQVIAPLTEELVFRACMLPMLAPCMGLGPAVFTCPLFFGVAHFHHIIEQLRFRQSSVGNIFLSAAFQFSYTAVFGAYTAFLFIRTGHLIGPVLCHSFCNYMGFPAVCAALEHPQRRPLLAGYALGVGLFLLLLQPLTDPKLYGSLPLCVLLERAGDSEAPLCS

Activity change, negative = inhibition, inactive:
Cc1cccc(-c2nnc(SCc3ccc(C#N)cc3)n2Cc2ccco2)c1 13.3%
CCOc1cccc(-c2c(C(=O)N/N=C/c3cccs3)nnn2-c2nonc2N)c1 14%
COc1ccc(-n2c(SCc3ccc([N+](=O)[O-])cc3)nnc2-c2ccc(C)cc2)cc1 7.73%
Nc1nonc1-n1nnc(C(=O)N/N=C/c2cccc(Cl)c2)c1CSc1ccc(Cl)cc1 18.1%
CCCOc1ccc(-c2c(C(=O)N/N=C/c3cccs3)nnn2-c2nonc2N)cc1 16.2%
CC(C)c1c(C(=O)N/N=C/c2cccc3ccccc23)nnn1-c1nonc1N 8.17%
Cc1ccc(NC(=O)CCc2ccc(S(=O)(=O)NC3CCCCC3)cc2)cc1 9.46%
Cc1ccc(SCc2c(C(=O)N/N=C/c3ccccc3)nnn2-c2nonc2N)cc1 10.5%
CN(C(=O)COC(=O)c1cn(-c2ccccc2)nc1-c1ccccc1)C1CCS(=O)(=O)C1 (stereo not given) -2.52%
Cc1cc(N2CCN(C(c3ccccc3)c3ccccc3)CC2)n2ncnc2n1 -8.64%
